Screen size: about 340,000 compounds; about 1,000 (0.29%) were called active. Cut-off read from the data, not from the text of the source: inconclusive = inhibition above about 27% without an active follow-up result; inactive = below that. Not all results are given here. Potency and affinity values are given separately.
assay: H1N1 influenza NS1A inhibitors, functional cell based assay (AID 504329); conditions: percent inhibition, at 12.5 µM, active compounds read high

| Compound | inhibition |
| --- | --- |
| CNc1c([N+](=O)[O-])cnn1-c1ccccc1Cl | -8.09% (inactive) |
| COc1ccccc1-n1cc2c([N+](=O)[O-])cc([N+](=O)[O-])cc2n1 | 41.1% (inactive) |
| COc1ccc(C(=O)Nc2nc(-c3ccc([N+](=O)[O-])cc3)c(-c3ccc(OC)cc3)s2)cc1 | -6.06% (inactive) |
| Nc1nn(-c2ccccc2)nc1C(=O)OCc1ccccc1F | 1.7% (inactive) |
| CC(=O)c1sc(NC(=O)c2ccc(Cl)cc2)nc1C | 0.95% (inactive) |
| CC1CN(c2ccc([N+](=O)[O-])cc2C(=O)N2CCOCC2)CC(C)N1 (stereo unspecified) | -4.9% (inactive) |
| CC(=O)Nc1cccc(NC(=O)CSc2nnc3ccc(-c4cccnc4)nn23)c1 | 2.74% (inactive) |
| CCOc1ccc2c(c1)-c1c(ssc1=S)C(C)(C)N2 | 21.5% (inactive) |
| CC1(C)Nc2ccc(O)cc2-c2c1ssc2=S | 19% (inactive) |
| CC1CCCN(C(=O)CNC(=O)c2cccs2)C1 (stereo unspecified) | -11.6% (inactive) |
| O=Cc1ccc(Cl)c(Cl)c1 | -13.3% (inactive) |
| COc1ccc(C)cc1NCC(=O)Nc1ccc(C(C)(C)C)cc1 | -0.26% (inactive) |
| O=C(CSc1nccc2ccccc12)N1CCN(c2ccccn2)CC1 | 9.51% (inactive) |
| O=C(COc1cccc2ccccc12)N1CCN(c2ccccn2)CC1 | 0.39% (inactive) |
| Cc1cccc(OCC(=O)NCC(=O)N/N=C/c2cc(Br)ccc2OCc2ccccc2)c1 | 9.61% (inactive) |
| COc1cc(O)c(C(CCN2CCCC2)c2ccc(N(C)C)cc2)c(OC)c1 (stereo unspecified) | 26.1% (inactive) |
| COc1cc(OC)c2ccc(=O)oc2c1C(CCN1CCCC1)c1ccc(N(C)C)cc1 (stereo unspecified) | 21.8% (inactive) |
| COc1cc(OC)c2ccc(=O)oc2c1C(CCN1CCCCC1)c1ccc(N(C)C)cc1 (stereo unspecified) | 9.04% (inactive) |
| COc1ccc(C(CCN2CCN(c3ccccc3)CC2)c2c(O)cc(OC)cc2OC)cc1 (stereo unspecified) | 15.3% (inactive) |
| NC(=O)CCN1CCN(C(=O)c2ccc3nc(Cc4cccc(Cl)c4)oc3c2)CC1 | -5.64% (inactive) |
| CCOC(=O)c1c(NC(=O)COC(=O)Cc2n[nH]c(=O)c3ccccc23)sc(C(=O)N(C)C)c1C | -4.28% (inactive) |
| COc1ccccc1/C=N\Nc1ccccc1[N+](=O)[O-] | 9.18% (inactive) |
| O=[N+]([O-])c1ccc(N/N=C/c2c[nH]c3ccccc23)cc1 | 7.03% (inactive) |
| CCCOc1ccc(/C=N/Nc2ccccc2[N+](=O)[O-])c(O)c1 | 3.15% (inactive) |

| Compound | inhibition |
| --- | --- |
| CCCOc1ccc(/C=N/Nc2ccc(C(=O)O)cc2)c(OCCC)c1 | 10.8% (inactive) |
| CCOc1ccccc1/C=N/Nc1ccccc1[N+](=O)[O-] | 28.9% (inactive) |
| O=[N+]([O-])c1ccccc1N/N=C\c1ccccc1Cl | 1.01% (inactive) |
| Cc1cccc(NC(=O)Cn2nc(-c3ccco3)ccc2=O)c1C | 0.81% (inactive) |
| COC(C[C@H](O)C[C@@H](O)[C@H](C)OCc1ccccc1)OC | -2.93% (inactive) |
| CCCCOCCCNC(=S)Nc1ccc(S(=O)(=O)N2CCOCC2)cc1 | 0.29% (inactive) |
| CCCCC1=C(C(=O)OCC)C(C(=O)OCC)Oc2ccccc21 (stereo unspecified) | -8.03% (inactive) |
| COc1ccc(CN(CC(=O)NCc2ccccc2)C(=O)CCC(=O)Nc2ccccn2)cc1 | -6.86% (inactive) |
| C/C=C(\C)CN1CCC(n2nccc2NC(=O)CCCc2ccccc2)CC1 | -5.21% (inactive) |
| CCCN(CC(=O)Nc1ccccc1C)C(=O)c1ccc(=O)n(Cc2ccccc2)n1 | 5.93% (inactive) |
| CN(C)N1C(N)=C(C#N)C(c2cccnc2)C2=C1CCCC2=O (stereo unspecified) | 0.98% (inactive) |
| COc1ccc(Cl)cc1NS(=O)(=O)c1cn(C)nc1C | -6.95% (inactive) |
| Cc1c(C)n(CCN(C)C)c2ccc(C(=O)OCCN(C)C)cc12 | -4.19% (inactive) |
| Cc1c(C)n(Cc2ccccc2)c2ccc(C(=O)OCCN(C)C)cc12 | 18.7% (inactive) |
| CCn1ccnc1CN(C)Cc1cn(-c2cc(C)ccc2C)nc1-c1ccccc1 | 7.7% (inactive) |
| Cc1ccc(C)c(-n2cc(CNCCCn3cccn3)c(-c3ccccc3)n2)c1 | -27.8% (inactive) |
| CCOC(=O)C1(C(=O)OCC)NC(=O)CC1C (stereo unspecified) | 1.41% (inactive) |
| O=C(N/N=C/c1ccc2ncccc2c1)c1cc(-c2cccs2)nc2ccccc12 | -4.78% (inactive) |
| C/C(=N\NC(=O)c1cc(C)nc2ccccc12)c1ccco1 | -1.27% (inactive) |
| C/C(=N\NC(=O)c1cc(C)nc2ccccc12)c1ccncc1 | 7.15% (inactive) |
| NNC(=O)c1cc(-c2cccs2)nc2ccccc12 | 25.3% (inactive) |
| COc1ccc(CC(=O)Nc2nc(-c3ccncc3)cs2)cc1 | 3.49% (inactive) |
| Cc1nn(-c2ccccc2)c(N2CCCC2)c1/C=N/NC(=O)c1ccccc1O | -10.1% (inactive) |
| O=C(Oc1ccc(/C=N/NC(=O)c2ccccc2O)cc1)c1ccccc1 | 1.64% (inactive) |

| Compound | inhibition |
| --- | --- |
| CCOC(=O)C1CCCN(C(=O)C2CCN(Cc3nc(-c4ccc(Cl)cc4)oc3C)CC2)C1 (stereo unspecified) | -0.69% (inactive) |
| COC(=O)c1ccc(COc2ncnc3ccccc23)o1 | 2.36% (inactive) |
| CC1=C/C(=C(\c2ccc(O)c(C)c2)c2ccccc2S(=O)(=O)O)C=CC1=O | -2.96% (inactive) |
| CC1=C/C(=C(/c2ccc(O)c(C)c2)c2ccccc2S(=O)(=O)O)C=CC1=O | 12.6% (inactive) |
| O=[N+]([O-])c1ccc(N2CCOCC2)c([N+](=O)[O-])c1 | 4.03% (inactive) |
| O=[N+]([O-])c1ccc([N+](=O)[O-])c(Nc2ccc(N3CCOCC3)cc2)c1 | -0.167% (inactive) |
| NC(=O)c1ccccc1N/C=C/C(=O)c1ccccc1 | 1.83% (inactive) |
| COc1ccc(Cn2c(=O)[nH]c3cc(C(=O)N4CCN(c5ccc(OC)cc5)CC4)ccc3c2=O)cc1 | -8.57% (inactive) |
| Cc1ccc(NC(=O)COC(=O)Cn2ccc(C(F)(F)F)n2)cc1Cl | 0.4% (inactive) |
| CN=c1scc(-c2ccco2)n1/N=C/c1ccc(O)c(O)c1 | 19.1% (inactive) |
| CCN=c1scc(-c2ccco2)n1/N=C/c1ccc(OC)c(O)c1 | 28.8% (inactive) |
| CN(CC(=O)Nc1ccccc1Cl)C(=O)C1CCN(C(=O)c2ccc(F)cc2)CC1 | -9.67% (inactive) |
| Cc1cc(C(=O)Nc2cccc(S(=O)(=O)N3CCOCC3)c2)c2ccccc2n1 | -7.61% (inactive) |
| O=C(C[n+]1ccccc1)N/N=C/c1ccc(Br)cc1 | 3.75% (inactive) |
| O=C(C[n+]1ccccc1)N/N=C/c1cc(Br)ccc1F | 2.1% (inactive) |
| O=C(Cc1ccccc1)N/N=C/c1cc(Br)cc(Br)c1O | -3.61% (inactive) |
| COc1ccc(Br)cc1/C=N/NC(=O)C[n+]1ccccc1 | -3.17% (inactive) |
| O=S(=O)(NN1CCOCC1)c1ccc(Br)cc1 | -5.55% (inactive) |
| COc1ccc(/C=N/NC(=O)C2c3ccccc3-c3ccccc32)cc1 | 1.63% (inactive) |
| CCNC(=S)NNC(=O)c1ccncc1 | -6.57% (inactive) |
| O=C1/C(=C/c2cccs2)NC(=S)N1C1CC1 | 25.9% (inactive) |
| O=C(NNC(=O)C1CC=CCC1)c1ccccc1Cl (stereo unspecified) | -13.4% (inactive) |
| Cc1ccc(/C=C2\C(=O)NC(=S)N(c3ccccc3F)C2=O)s1 | -6.98% (inactive) |
| COc1ccc(/C=C2/C(=O)NC(=S)N(C3CC3)C2=O)cc1CN1C(=O)c2ccccc2C1=O | -5.91% (inactive) |

| Compound | inhibition |
| --- | --- |
| Cc1ccccc1SCC(=O)NNC(=O)c1ccccc1O | -9.27% (inactive) |
| CCOC(=O)C1CCN(/C=C2\C(=O)NC(=S)N(CC)C2=O)CC1 | 1.72% (inactive) |
| O=C(NNC(=O)c1ccccc1Cl)c1ccccc1Cl | -1.97% (inactive) |
| Cc1cccc(NC(=O)COc2ccc(/C=N\n3cnnc3)cc2)c1 | -2.09% (inactive) |
| CS(=O)(=O)N1CCN(C(=O)Cc2ccc(Br)cc2)CC1 | -21.4% (inactive) |
| O=C(O)/C=C/c1cn(-c2ccccc2)nc1-c1ccccc1 | -7.13% (inactive) |
| CCOc1ccc(C(C(=O)NC2CCCCC2)N(C(=O)c2ccccn2)c2cccnc2)cc1 (stereo unspecified) | -3.97% (inactive) |
| CCCCCCCCNc1nc(Cl)nc(NCc2ccco2)n1 | -0.33% (inactive) |
| O=C(O)c1ccccc1NS(=O)(=O)c1cccc2nsnc12 | -1.24% (inactive) |
| O=C(NNC(=S)NC1CCCCC1)c1ccccc1O | 5.32% (inactive) |
| O=C(N/N=C/c1c(O)n(C2CCCCC2)c(=S)[nH]c1=O)c1ccccc1O | -5.43% (inactive) |
| Cn1nccc1C(=O)Nc1sc2c(c1C(N)=O)CCCC2 | -3.24% (inactive) |
| Oc1ccc(CNc2ccccc2)c2cccnc12 | 10.6% (inactive) |
| Oc1cc2c(cc1CN1CCc3ccccc3C1)OCO2 | 13.1% (inactive) |
| CN1CCN(Cc2cc(Cl)c3cccnc3c2OC(=O)c2cccs2)CC1 | -0.27% (inactive) |
| O=C(Oc1c(CN2CCOCC2)cc(Cl)c2cccnc12)c1ccc(F)cc1 | 5.6% (inactive) |
| Oc1ccc(CNc2ccccc2F)c2cccnc12 | 12.8% (inactive) |
| Oc1ccc(CNc2ccc(F)cc2)c2cccnc12 | 28.1% (inactive) |
| O=c1oc2ccccc2c(O)c1Cc1cc(Cl)c2cccnc2c1O | -5.95% (inactive) |
| Oc1c(I)cc(Cl)c2cccnc12 | -16.7% (inactive) |
| CC(=O)OCC(=O)c1ccc2ccn(C(C)=O)c2c1 | 2.53% (inactive) |
| c1ccc(CN(Cc2cccs2)C(c2cccs2)c2nnnn2C2CCCC2)cc1 (stereo unspecified) | 4.12% (inactive) |
| CSc1cc(-c2ccc(Cl)cc2)c(C(=O)N2CCCC2)s1 | -3.23% (inactive) |
| O=S(=O)(c1cc(F)ccc1F)N1CCN(C2CCCCC2)CC1 | 0.25% (inactive) |
